# “And” between values parts separate entries of the source, which are not always exact repeats. Equal values may be shown once. This is part of a sample that, as a whole, favours compounds with a hit. Of some 79,000 tested, about 15% had one in any assay. A structure can be active in one record and inactive in another. The source made the active and inactive calls. Cut-off read from the data, not from the text of the source: active = growth inhibition above about 70%; inactive = the rest.
# What was measured:
# [1] = NCI Yeast Anticancer Drug Screen. Data for the rad50 strain (AID 155);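 note: 0% = growth of vehicle-only cultures of the same strain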; details: S. cerevisiae rad50 strain growth inhibition, stronger effect = higher value
# Outline: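 Compounds were tested on a yeast strain with an engineered DNA damage repair alteration; the reported value is growth inhibition normalised to vehicle treatment.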
# [2] = NCI Yeast Anticancer Drug Screen. Data for the mec2-1 strain (AID 157); details: S. cerevisiae mec2-1 strain, stronger effect = higher value
# Outline: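 Compounds were applied to mec2-1 yeast cells. Their growth was then compared with that of vehicle-treated cultures to give growth inhibition.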
# [3] = NCI Yeast Anticancer Drug Screen. Data for the sgs1 mgt1 strain (AID 161);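 note: 0% = growth of cultures given vehicle only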; details: S. cerevisiae sgs1 mgt1 strain, stronger effect = higher value
# Outline: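 Growth of a repair-deficient yeast mutant was monitored after compound treatment and expressed as inhibition relative to vehicle-treated cultures.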
# [4] = NCI Yeast Anticancer Drug Screen. Data for the cln2 rad14 strain (AID 165);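 note: 0% = growth equal to vehicle treated cultures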; details: S. cerevisiae cln2 rad14 strain, stronger effect = higher value
# Outline: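 Strain: cln2 rad14 yeast, altered in cell cycle control and DNA damage repair. Read-out: growth inhibition vs vehicle.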
# [5] = NCI Yeast Anticancer Drug Screen. Data for the bub3 strain (AID 167); details: S. cerevisiae bub3 mutant strain, stronger effect = higher value
# Outline: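 Growth of a checkpoint-deficient yeast mutant is measured after compound exposure. Values represent inhibition relative to vehicle.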
# [6] = NCI Yeast Anticancer Drug Screen. Data for the mlh1 rad18 strain (AID 175); details: S. cerevisiae mlh1 rad18 strain growth inhibition, stronger effect = higher value
# Outline: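 A repair-deficient yeast strain is exposed to test compound, and growth is scored relative to vehicle-treated controls.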
# [7] = at 5.0 µM (retest, dose inferred, filed as 0.5)
# [8] = at 50.0 µM (retest, dose inferred, filed as 5.0)
SMILES,"growth inhibition [1, 7]","growth inhibition [1, 8]",growth inhibition ([1]; at 50.0 µM),"growth inhibition [2, 7]","growth inhibition [2, 8]",growth inhibition ([2]; at 50.0 µM),"growth inhibition [3, 7]","growth inhibition [3, 8]",growth inhibition ([3]; at 50.0 µM),"growth inhibition [4, 7]","growth inhibition [4, 8]",growth inhibition ([4]; at 50.0 µM),"growth inhibition [5, 7]","growth inhibition [5, 8]",growth inhibition ([5]; at 50.0 µM),"growth inhibition [6, 7]","growth inhibition [6, 8]",growth inhibition ([6]; at 50.0 µM)
CCN(CC)CCCn1c2cc(=O)c(=O)cc-2[nH]c2cc(C)ccc21,1% (inactive),58% (inactive),10.4% (inactive),2% (inactive),27% (inactive),-4.3% (inactive),2% (inactive),74% (active),23.6% (inactive),5% (inactive),55% (inactive),-15.4% (inactive),3% (inactive),51% (inactive),-8.05% (inactive),3% (inactive),52% (inactive),40% (inactive)
O=C1COC(=O)/C1=C/c1ccc2c(c1)OCO2,12% (inactive) and 15% (inactive),78% (active) and 86% (active),76.6% (active) and 77.4% (active),16% (inactive) and 26% (inactive),84% (active) and 90% (active),64.1% (inactive) and 84.5% (active),18% (inactive),69% (inactive) and 93% (active),78.5% (active) and 86.4% (active),4% (inactive) and 15% (inactive),71% (active) and 61% (inactive),56% (inactive) and 54.6% (inactive),2% (inactive) and 4% (inactive),82% (active) and 89% (active),65.5% (inactive) and 88% (active),9% (inactive) and 14% (inactive),81% (active),93.2% (active) and 95.1% (active)
COc1ccc(/C=C2\C=Nc3ccccc32)cc1,12% (inactive),-10% (inactive),12.7% (inactive),-3% (inactive),10% (inactive),-5.7% (inactive),0% (inactive),-3% (inactive),17.9% (inactive),28% (inactive),25% (inactive),10.4% (inactive),18% (inactive),30% (inactive),33.7% (inactive),12% (inactive),11% (inactive),4.55% (inactive)
CCOc1ccc(NC(=O)C(=O)NO)cc1,7% (inactive),73% (active),83% (active),-25% (inactive),59% (inactive),71.8% (active),10% (inactive),67% (inactive),74% (active),6% (inactive),26% (inactive),52% (inactive),-8% (inactive),85% (active),79.5% (active),-14% (inactive),87% (active),79.7% (active)
